The inhibition is the relative decrease from the control value, in per cent.

The assay deals with Glucose transporter (Leishmania mexicana) (UniProt O61059). Briefly: ST_JUDE_LEISH: Cytotoxicity at 2uM final concentration against transgenic Leishmania Mexicana promastigotes LmGT2 that are glucose transport deficient and complemented with the L. Mexicana glucose transporter 2. Activity is measured by DNA content using SYBR green in vitro. It counts as functional.
As for `COc1ccc(N(c2nc(-c3cc(Cl)ccc3Cl)cs2)C2CCNC2)cc1` (stereo not given), the inhibition is 1.24%.

With `O=C(NCCc1cccc(F)c1)c1ccc(N2CCN(c3ccncc3)CC2)cn1`, the inhibition stood at 6.9%. Next, `COc1cc2nc(N(C)Cc3cccc(I)c3)nc(N)c2cc1OC`: 1.56%.

Consider `CC(C)(C)c1ccc(CN2CCC(CNC(=O)c3cc(-c4cccc(F)c4)cs3)C2)cc1` (stereo not given), for which the inhibition was determined as 4.16%.

For `O=C(NC1CC1)c1ccc(Cn2c(SCc3cccc(Cl)c3)nc3ccccc3c2=O)cc1`, the inhibition is -1.07%. As for `CC1(C)N=C(NC(=O)c2cc([N+](=O)[O-])cc([N+](=O)[O-])c2)N=C(N)N1OCc1cccc2ccccc12`, the inhibition is -0.37%. Regarding `c1ccc(CN2CCC(NCc3ccccc3-c3ccc(CNC4CCCC4)cc3)CC2)cc1`, the inhibition worked out at 6.38%.

Take `CNC(=O)COc1ccc(Nc2nnc(-c3ccc(C)c(S(=O)(=O)NCC4CCCO4)c3)c3ccccc23)cc1` (stereo not given): the inhibition is -0.43%.

Regarding `Cn1cncc1-c1ccc2ncnc(Nc3ccc(OCc4ccccc4)cc3)c2c1`, the inhibition worked out at 0.29%. The value for `COc1cccc(-c2csc(C(=O)NCC3CCN(Cc4ccc(C(C)(C)C)cc4)C3)c2)c1` (stereo not given) was 2.46%; that for `CC(C)N1CCC(N(Cc2ccc(-c3ccc(C(F)(F)F)cc3)cc2)C(=O)Cn2c(CCc3cccc(F)c3F)nc(=O)c3cccnc32)CC1` was 0.94%. Take `CCCCCCCCN1CCN(CCCCCCNc2c3ccccc3nc3ccccc23)CC1`: the inhibition is 61.1%. Turning to `COc1ccc(CC(=O)NC(CCN2CCC3(CCc4ccccc43)CC2)c2ccc(Cl)c(Cl)c2)cc1` (stereo not given), the inhibition was -0.93%. The value for `CN=C(Nc1c(Cl)cccc1Cl)N(C)C` was 4.17%; that for `C=C[C@H]1CN(CCCCCCC)CC[C@H]1CCN(C)c1ccnc2ccc(OC)cc12` was 2.13%. As to `COc1ccc(Br)cc1C1Nc2ccc3ccccc3c2C2=C1C(=O)CC(c1ccccc1)C2` (stereo not given), the inhibition was found to be 3.67%. Regarding `CS(=O)(=O)c1ccc(-c2cnc(N)c(-c3ccc(O)cc3)c2)cc1`, the inhibition was 1.48%. `Cc1[nH]c2ccc(C#N)cc2c(=O)c1Br`: the inhibition came out at 1.31%. Regarding `O=C(Nc1ccc(-c2ccc(CN3CCNCC3)cc2)cc1)c1cccc(Cl)c1`, the inhibition amounted to 104%.

On to `COc1cccc(CN2CCCC(CCC(=O)Nc3ccc(C(F)(F)F)cc3)C2)c1O` (stereo not given), for which the inhibition was determined as 1.85%. Take `CN(C)c1cccc2c(S(=O)(=O)Nc3cccc(CCN4CCC(N5CCCCC5)CC4)c3)cccc12`: the inhibition is -0.34%. On to `O=C(NCCN1CCCC1)c1cccc(-c2ccc(-c3nc4cc(F)ccc4[nH]3)s2)c1`, for which the inhibition turned out to be 3.1%. As to `O=C(/C=C/c1ccc(Cl)c(Cl)c1)NCCCCCN1CCC(NC(=O)NCCc2ccccc2)CC1`, the inhibition was -3.26%.

`CCCCCNc1nc2nc(N)nc(N)c2nc1-c1ccccc1`: the inhibition was 0.23%.

As to `Cc1cccc(C(=O)Nc2ccnc(N3CCC(N(C)Cc4cccc(O)c4)CC3)c2)c1`, the inhibition was 3.02%. Turning to `CN(C)S(=O)(=O)c1ccc(N2CCN(CCC3(c4cccc(F)c4)CCN(C(=O)C(C)(C)C)CC3)CC2)c2nonc12`, the inhibition is 2.89%. As to `O=C(N[C@@H](CC1CCCCC1)C(=O)NCCN1CCOCC1)c1ccc(O)c(-c2ccc(Cl)c(Cl)c2)c1`, the inhibition stood at 0.27%.

In the case of `COc1ccc(S(=O)(=O)N2CCOCC2)cc1NC(=O)c1cc2ccccc2o1`, the inhibition was found to be 1.69%. `COc1cc(C(=O)N2CCN(C(C)C)CC2)ccc1CN(C)CCCCN1CCN(c2cccc(Cl)c2Cl)CC1`: the inhibition is 0.12%. For `O=C(N[C@@H](Cc1ccccc1)[C@H](O)CNC1CCc2ccccc2C1)c1cc(C2CCCC2)cc(N2CCCC2=O)c1` (stereo not given in full), the inhibition is -4.47%.

As for `COc1ccc(C2=C(Nc3ccc4oc5ccccc5c4c3)c3ccccc3C2=O)cc1`, the inhibition turned out to be 0.33%. `CCN(CC)c1cc(C)c2cc(NC(=O)c3cc(=O)c4ccccc4o3)ccc2n1`: the inhibition stood at 1.71%. For the molecule `CN(C)C(=O)C(CC(=O)NCc1ccccc1Cl)N(C)C.CN(C)C(=O)CC(C(=O)NCc1ccccc1Cl)N(C)C` (stereo not given), the inhibition was 4.89%. For the molecule `CCCc1ccc(N2C(N)=NC(N)=NC2(C)C)cc1`, the inhibition was -2.29%. Regarding `C=CCn1c(=N)c(C(=O)NC2CCCCC2)cc2c(=O)n3cccc(C)c3nc21`, the inhibition was found to be 4.5%. The value for `CCOc1ccc(-c2nonc2NC(=O)CC(C)C)cc1OCC` was -1.25%; that for `O=[N+]([O-])c1cccc(-c2nc3cc(C4=NC5CCCCC5N4)ccc3[nH]2)c1` (stereo not given) was 1.26%.

As for `O=C(NCc1ccccc1[S+]([O-])c1ccccc1CO)C(F)(F)F` (stereo not given), the inhibition turned out to be 0.55%. On to `Cc1ccccc1C(=O)NC(NC(=S)Nc1ccc([N+](=O)[O-])cc1)C(Cl)(Cl)Cl` (stereo not given), for which the inhibition was 0.22%.

Take `COc1ccccc1NC(=S)N/N=C/c1ccc(O)cc1O`: the inhibition turned out to be 0.42%.

Values taken from ChEMBL document CHEMBL3433997, “St. Jude Leishmania screening dataset” (2016).
